From PubChem BioAssay
Values joined by “and” are separate entries in the source; they are usually repeats but may differ in a detail not shown here. Identical values can stand only once. The source holds several records for some structures; these can differ, active in one and inactive in another. Active and inactive are the calls of the source.

Assays:
[1] = system: PRMT1 (protein arginine N-methyltransferase 1); test: PRMT1 binders on small-molecule microarrays, primary screen, biochemical, small-molecule microarray, 635 nm fluorescence (AID 1088); conditions: small-molecule microarray binding, higher = more signal;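 note: binding of Prmt1 protein to compounds spotted on small-molecule microarray slides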
[2] = yeast growth modulation, basal conditions, primary screen, YJM789 clinical isolate, OD600, 24 h (AID 1089);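 note: growth of clinical yeast isolate S. cerevisiae YJM 789 seeded 1000 cells per well; test concentration not given here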; conditions: S. cerevisiae YJM789 growth, higher = more signal, called active from +8 up or from −8 down
[3] = fission yeast growth modulation, primary screen, strain 972, OD600, 24 h, no modulator (AID 1090);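 note: basal condition with compound alone and no growth modifier present; test concentration not given here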; conditions: S. pombe 972 growth, higher = more signal, called active from +8 up or from −8 down
[4] = S. cerevisiae growth modulation with rapamycin, primary screen, strain BY4716, OD600, 96 h (AID 1091); conditions: higher = more signal, called active from +8 up or from −8 down; note: test concentration not given here
[5] = target: Torsin-1A-interacting protein 2 (Homo sapiens) (UniProt Q8NFQ8); test: LULL1 binders on small-molecule microarray, primary screen, cell lysate, human LULL1 lysate, 635/667 nm fluorescence (AID 1092); conditions: hLULL1 lysate binding, 635 nm fluorescence, higher = more signal;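 note: probe is lysate of COS7 cells overexpressing human LULL1; score merges per-feature 667 nm fluorescence with signal-to-noise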
[6] = E. coli growth modulation, two-sided OD650, primary screen, E. coli filamentation project, strain DRC41, 24 h (AID 1093); conditions: OD650, 24 h, higher = more signal, called active from +8 up or from −8 down;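 note: MC1000 strain lacking acrAB efflux and sulA so SOS filamentation is blocked; test concentration not given here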
[7] = small-molecule microarray binders of probe aLefty2, primary screen, biochemical, biotinylated probe, 635/667 nm fluorescence (AID 1094); conditions: higher = more signal;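 note: score merges spot fluorescence near 667 nm with spot signal-to-noise ratio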
[8] = system: Noggin (protein binding on small-molecule microarray); test: Noggin binders on small-molecule microarray, primary screen, biochemical, 635/667 nm fluorescence (AID 1095); conditions: 635 nm fluorescence, higher = more signal;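 note: score merges 667 nm feature fluorescence with signal to noise over triplicate slides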
[9] = target: Neurogenic locus notch homolog protein 3 (Homo sapiens) (UniProt Q9UM47); test: NOTCH3 binders on small-molecule microarray, primary screen, biochemical, 635/667 nm fluorescence (AID 1096); conditions: NOTCH3 binding, 635 nm fluorescence, higher = more signal
[10] = small-molecule microarray binders of probe aEGFR, primary screen, biochemical, biotinylated probe, 635/667 nm fluorescence (AID 1097); conditions: higher = more signal;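 note: probe is a biotinylated anti-EGFR antibody binding compounds printed on slides; score combines fluorescence near 667 nm and signal to noise of each spot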

Neurogenic locus notch homolog protein 3 (Homo sapiens), sequence (Q9UM47 whole entry, looked up): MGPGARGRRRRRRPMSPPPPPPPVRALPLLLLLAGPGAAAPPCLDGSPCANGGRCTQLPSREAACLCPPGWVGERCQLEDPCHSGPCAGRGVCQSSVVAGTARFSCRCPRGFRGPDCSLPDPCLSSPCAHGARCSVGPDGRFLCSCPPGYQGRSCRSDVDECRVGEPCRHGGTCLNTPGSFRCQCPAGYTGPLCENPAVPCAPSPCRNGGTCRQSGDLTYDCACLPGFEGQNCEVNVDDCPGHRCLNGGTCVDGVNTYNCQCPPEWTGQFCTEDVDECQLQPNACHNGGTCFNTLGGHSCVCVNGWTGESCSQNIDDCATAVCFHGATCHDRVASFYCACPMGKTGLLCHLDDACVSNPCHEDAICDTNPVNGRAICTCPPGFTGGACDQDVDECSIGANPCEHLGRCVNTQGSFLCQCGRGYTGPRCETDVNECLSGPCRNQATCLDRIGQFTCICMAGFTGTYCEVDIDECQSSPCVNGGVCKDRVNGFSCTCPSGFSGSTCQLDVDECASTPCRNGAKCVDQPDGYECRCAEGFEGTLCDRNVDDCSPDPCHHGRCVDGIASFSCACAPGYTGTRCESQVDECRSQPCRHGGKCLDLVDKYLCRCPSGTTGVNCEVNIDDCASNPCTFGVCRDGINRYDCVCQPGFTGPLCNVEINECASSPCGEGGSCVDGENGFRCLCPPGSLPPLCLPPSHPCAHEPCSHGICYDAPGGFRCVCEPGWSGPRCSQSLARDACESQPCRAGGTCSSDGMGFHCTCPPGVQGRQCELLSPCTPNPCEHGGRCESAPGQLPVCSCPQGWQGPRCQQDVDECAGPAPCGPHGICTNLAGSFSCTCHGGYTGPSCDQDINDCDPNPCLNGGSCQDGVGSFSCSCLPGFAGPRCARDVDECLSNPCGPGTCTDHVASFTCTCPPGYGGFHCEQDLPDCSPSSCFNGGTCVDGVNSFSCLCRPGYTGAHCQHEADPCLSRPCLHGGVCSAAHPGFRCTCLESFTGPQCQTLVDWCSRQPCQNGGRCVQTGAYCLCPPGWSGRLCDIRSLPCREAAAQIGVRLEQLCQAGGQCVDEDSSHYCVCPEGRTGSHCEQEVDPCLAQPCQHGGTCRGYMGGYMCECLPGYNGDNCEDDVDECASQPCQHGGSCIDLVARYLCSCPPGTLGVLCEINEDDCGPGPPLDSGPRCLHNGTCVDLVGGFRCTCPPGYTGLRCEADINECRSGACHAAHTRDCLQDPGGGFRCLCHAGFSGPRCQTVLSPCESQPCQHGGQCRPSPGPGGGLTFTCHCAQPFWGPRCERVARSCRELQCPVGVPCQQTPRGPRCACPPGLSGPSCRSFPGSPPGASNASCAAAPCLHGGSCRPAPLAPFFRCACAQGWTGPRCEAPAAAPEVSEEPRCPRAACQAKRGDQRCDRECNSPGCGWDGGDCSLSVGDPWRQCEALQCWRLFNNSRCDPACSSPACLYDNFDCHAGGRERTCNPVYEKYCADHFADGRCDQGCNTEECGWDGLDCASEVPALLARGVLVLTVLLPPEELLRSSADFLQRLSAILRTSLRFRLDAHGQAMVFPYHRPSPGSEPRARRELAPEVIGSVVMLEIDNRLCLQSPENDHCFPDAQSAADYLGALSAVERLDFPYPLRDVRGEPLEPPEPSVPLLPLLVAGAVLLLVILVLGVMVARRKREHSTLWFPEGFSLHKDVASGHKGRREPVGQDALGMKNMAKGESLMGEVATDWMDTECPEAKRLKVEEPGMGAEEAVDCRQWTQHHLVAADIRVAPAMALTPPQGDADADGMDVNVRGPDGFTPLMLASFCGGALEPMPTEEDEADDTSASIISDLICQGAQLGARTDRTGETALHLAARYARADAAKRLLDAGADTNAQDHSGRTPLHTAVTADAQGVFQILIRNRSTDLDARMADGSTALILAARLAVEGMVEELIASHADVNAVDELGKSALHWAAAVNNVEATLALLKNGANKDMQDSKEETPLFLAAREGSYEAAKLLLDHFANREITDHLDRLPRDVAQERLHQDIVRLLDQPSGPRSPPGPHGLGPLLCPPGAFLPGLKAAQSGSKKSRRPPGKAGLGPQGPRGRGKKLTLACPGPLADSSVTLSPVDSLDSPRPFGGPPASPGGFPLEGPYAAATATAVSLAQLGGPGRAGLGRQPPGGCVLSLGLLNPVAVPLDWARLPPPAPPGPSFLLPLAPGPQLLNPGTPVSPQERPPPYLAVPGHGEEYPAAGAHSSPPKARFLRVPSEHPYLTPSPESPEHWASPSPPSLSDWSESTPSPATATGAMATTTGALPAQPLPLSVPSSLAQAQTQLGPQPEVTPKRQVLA
Torsin-1A-interacting protein 2 (Homo sapiens), sequence (Q8NFQ8 whole entry, looked up): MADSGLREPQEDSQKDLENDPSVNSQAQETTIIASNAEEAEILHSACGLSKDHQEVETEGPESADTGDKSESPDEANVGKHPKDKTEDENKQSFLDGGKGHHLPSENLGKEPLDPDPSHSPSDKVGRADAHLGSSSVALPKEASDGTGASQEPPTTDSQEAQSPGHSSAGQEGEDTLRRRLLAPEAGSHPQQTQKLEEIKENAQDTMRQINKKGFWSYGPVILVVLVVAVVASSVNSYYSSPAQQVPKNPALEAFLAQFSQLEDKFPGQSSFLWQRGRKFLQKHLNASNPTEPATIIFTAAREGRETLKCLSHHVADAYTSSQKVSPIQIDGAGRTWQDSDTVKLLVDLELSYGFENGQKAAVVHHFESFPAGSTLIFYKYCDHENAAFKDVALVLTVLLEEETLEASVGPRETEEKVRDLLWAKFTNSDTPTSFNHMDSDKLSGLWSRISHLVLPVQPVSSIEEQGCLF

| SMILES | composite z-score [1] | z-score [2] | z-score [3] | z-score [4] | composite z-score [5] | z-score [6] | composite z-score [7] | composite z-score [8] | composite z-score [9] | composite z-score [10] |
| --- | --- | --- | --- | --- | --- | --- | --- | --- | --- | --- |
| CCOC(=O)[C@@H]1CC2O[C@]23C[C@@H]1C(=O)N1CCC[C@@H]1[C@H]3O[Si](C)(C)C(C)(C)C (stereo not given in full) | -1.64 and -0.147 | -0.418 (inactive) and -1.22 (inactive) | -1.05 (inactive) and -0.791 (inactive) | -0.435 (inactive) and -0.321 (inactive) | -1.04 and 0.179 | -0.458 (inactive) and -0.86 (inactive) | -0.357 and -0.0163 | -0.355 and 0.12 | -0.868 and -0.199 | -0.12 and -0.0314 |
| C=CC[C@H](O)c1ccc(OCCO)cc1 | -0.145 and -1.37 | -0.192 (inactive) and -0.831 (inactive) | -0.228 (inactive) and -0.917 (inactive) | -0.389 (inactive) and -1.19 (inactive) | -0.435 and -2.14 | -0.646 (inactive) and -0.812 (inactive) | -0.0653 and -0.181 | -0.292 and 0.249 | -0.847 and -0.324 | -0.162 and -0.191 |
| C=CCN(C(=O)C(c1cccs1)N(C(=O)/C=C\C(=O)O)C(C)(C)CO)C(C)(C)C (stereo not given) | -0.381 and 0.182 | -1.81 (inactive) and -2 (inactive) | -1.45 (inactive) and -1.15 (inactive) | -0.429 (inactive) and -0.373 (inactive) | 2.89 and 0.484 | 2.02 (inactive) and 1.22 (inactive) | -0.141 and -0.147 | -1.52 and -1.23 | -0.97 and -0.967 | -0.128 and -0.292 |
| C[N+](C)(C)CCCCCCNC(=O)[C@H]1C[C@H]2C(=O)N[C@@H](CCCC[N+](C)(C)C)C(=O)N2[C@H]1c1cccc(OCCO)c1 | 1.46 and 0.0165 | -2.56 (inactive) and 0.455 (inactive) | -1.18 (inactive) and -0.331 (inactive) | 0.162 (inactive) and 1.01 (inactive) | 2.99 and 0.566 | 0.598 (inactive) and -0.404 (inactive) | -0.0589 and 0.582 | 1.94 and 0.904 | 1.01 and -0.0712 | -0.0703 and 0.127 |
| COCn1c2ccccc2c2nnc(C(C)=O)nc21 | -0.217 and 0.724 | -0.405 (inactive) and -0.362 (inactive) | -0.267 (inactive) and -1.08 (inactive) | -0.189 (inactive) and -0.135 (inactive) | -0.0703 and 0.184 | -0.35 (inactive) and -0.768 (inactive) | -0.0702 and -0.0137 | 0.1 and 0.372 | -0.007 and 0.307 | -0.0398 and -0.123 |
| CCOC(=O)CCN1C(=O)[C@H]2[C@H]3[C@H](O)[C@H](O)CC(=NNC(=O)OCC)[C@@H]3CC[C@H]2C1=O | 0.763 | -0.373 (inactive) | -0.769 (inactive) | -0.491 (inactive) | 0.45 | 0.441 (inactive) | 0.0634 | 0.531 | 0.316 | 0.095 |
| COC(=O)C1=C(C)N(Cc2ccccc2)[C@]23O[C@](C(=O)OC)(C(=O)N2[C@@H]1c1ccccc1)[C@H]1C(=O)N(C)C(=O)[C@H]13 | 1.42 and 0.289 | -0.458 (inactive) and -0.907 (inactive) | -0.0692 (inactive) and -1.06 (inactive) | 0.609 (inactive) and -0.776 (inactive) | 1.9 and 0.741 | 1.12 (inactive) and 0.684 (inactive) | -0.0831 and -0.125 | 1.35 and 0.752 | 0.877 and 0.903 | -0.0967 and 0.128 |
| COC(=O)C1=C(C)N(Cc2ccccc2)[C@]23O[C@](C(=O)OC)(C(=O)N2[C@@H]1c1ccccc1)[C@@H](c1ccccc1)[C@@H]3C(=O)c1ccccc1 | 0.618 and 0.917 | -1.15 (inactive) and -0.583 (inactive) | -3.18 (inactive) and -1.19 (inactive) | -1.82 (inactive) and -0.776 (inactive) | 0.869 and 0.031 | -0.0517 (inactive) and 0.951 (inactive) | -0.185 and 0.0062 | 0.115 and 0.974 | 0.58 and 0.216 | 0.0557 and -0.0428 |
| Cc1ccc(S(=O)(=O)OC[C@@H]2CN3[C@@H](CC[C@@H](C)[C@@H]3c3ccc(Br)cc3)C(=O)O2)cc1 | 0.353 and 1.4 | -0.464 (inactive) and 0.544 (inactive) | -0.252 (inactive) and 0.102 (inactive) | -0.182 (inactive) and 0.777 (inactive) | 0.454 and 0.845 | 0.199 (inactive) and -0.206 (inactive) | -0.0389 and -0.205 | 0.0884 and 0.47 | -0.0776 and 0.686 | 0.0519 and -0.0671 |
| CO[C@@H]1COC(=O)[C@H](Cc2ccccc2)NC(=O)CC=C[C@@H](C)[C@H](OC)COC(=O)[C@@H](C)NC(=O)CC=C[C@H]1C | 1.53 and 1.15 | -0.706 (inactive) and -0.356 (inactive) | -1.71 (inactive) and -1.2 (inactive) | -0.916 (inactive) and -0.753 (inactive) | 0.469 and -0.0887 | -0.0559 (inactive) and 0.361 (inactive) | -0.217 and -0.393 | 1.45 and 1.06 | 1.07 and 0.862 | -0.0616 and -0.0438 |
| C=C[C@H](C)[C@H](O)c1ccc(O)c2ccccc12 | -0.0037 and -0.738 | -3.96 (inactive) and -3.22 (inactive) | -10.7 (active) and -6.18 (inactive) | 4.04 (inactive) and 4.01 (inactive) | 0.48 and 0.622 | 1.84 (inactive) and 1.81 (inactive) | -0.274 and -0.168 | -0.431 and -0.211 | -0.283 and -0.073 | -0.275 and -0.203 |
| CCCNC(=O)OC[C@H]1O[C@H](CCON=C(C)CCN2CCc3nc(-c4ccccc4)c(-c4ccccc4)cc3C2)C=C[C@@H]1Oc1ccc(OC)cc1 | 0.497 | 1.12 (inactive) | -0.724 (inactive) | -3.57 (inactive) | 1.04 | 0.385 (inactive) | -0.0638 | 0.553 | -0.105 | 0.0321 |
| C=CCN(C(=O)C1N(CCOCCO)C(=O)C2C(C(=O)O)C3C=CC21O3)c1ccc(OC)cc1 (stereo not given) | -0.968 and -2.33 | -0.248 (inactive) and -0.0945 (inactive) | -0.188 (inactive) and -0.571 (inactive) | -0.348 (inactive) and -0.662 (inactive) | -0.408 and 1.86 | 0.612 (inactive) and 1.52 (inactive) | -0.158 and 0.0873 | -1.79 and -3.14 | -0.59 and -0.715 | -0.348 and -0.276 |
| CC(C)=CCCC(C)=CCON=C1C[C@@H](O)[C@@H](O)[C@@H]2[C@@H]3C(=O)N([C@@H](C)c4ccccc4)C(=O)[C@@H]3CC[C@H]12 | 1.13 | -1.23 (inactive) | -0.846 (inactive) | -0.989 (inactive) | 2.28 | -1.39 (inactive) | -0.0991 | 0.454 | 0.492 | -0.162 |
| C=CCN(CCCC)C(=O)C1N(c2ccc(CCO)cc2)C(=O)C2C(C(=O)O)C3C=CC21O3 (stereo not given) | 0.0734 and -0.79 | -0.844 (inactive) and -0.115 (inactive) | -0.261 (inactive) and -0.527 (inactive) | -0.0659 (inactive) and 0.252 (inactive) | -1.07 and 0.53 | 1.13 (inactive) and 2.05 (inactive) | 0.113 and 0.0553 | -2.44 and -3.58 | -1.38 and -1.27 | -0.226 and -0.317 |
| C=CCN(CCCC)C(=O)C1N(CCCCCCO)C(=O)C2C(C(=O)O)C3C=CC21O3 (stereo not given) | -0.448 and -0.52 | 0.0812 (inactive) and -0.104 (inactive) | 0.496 (inactive) and -0.0666 (inactive) | -0.282 (inactive) and -0.642 (inactive) | -0.179 and 2.36 | -0.909 (inactive) and -0.855 (inactive) | 0.0397 and -0.0936 | -3.5 and -2.6 | -1.8 and -1.2 | -0.485 and -0.356 |
| CCOC(=O)NN=C1C[C@@H](O)[C@@H](O)[C@@H]2[C@@H]3C(=O)N(Cc4ccccc4)C(=O)[C@@H]3CC[C@@H]12 | 0.249 | 0.872 (inactive) | 0.117 (inactive) | 0.552 (inactive) | -0.572 | -1.68 (inactive) | -0.217 | 0.406 | 0.639 | -0.282 |
| Cc1cc2c(nc1C)CCCN2CC(O)CN1CCCc2nc(-c3ccc(Br)cc3)ccc21 (stereo not given) | 1.55 and 1.54 | 0.612 (inactive) and 1.25 (inactive) | -3.62 (inactive) and -0.716 (inactive) | -1.15 (inactive) and -0.578 (inactive) | 1.25 and 1.75 | -0.804 (inactive) and 0.109 (inactive) | 0.467 and 0.823 | 1.02 and 0.741 | 1.1 and 1.11 | 0.304 and 0.48 |
| COC(=O)C1=C(C)N(Cc2ccccc2)[C@]23O[C@](C(=O)OC)(C(=O)N2[C@@H]1c1ccccc1)[C@H]1CCCC(=O)[C@H]13 | -0.0081 and 0.249 | 0.563 (inactive) and 0.21 (inactive) | -1.79 (inactive) and -1.07 (inactive) | -1.95 (inactive) and -0.557 (inactive) | 0.164 and -0.142 | 0.302 (inactive) and -0.824 (inactive) | -0.102 and -0.132 | 0.0709 and 0.413 | 0.31 and 0.604 | 0.173 and -0.0497 |
| C=CCN(CCCCC)C(=O)C1N(C(C)(C)CO)C(=O)C2C(C(=O)O)C3C=CC21O3 (stereo not given) | -1.11 and -1.37 | -0.447 (inactive) and -1.11 (inactive) | -0.342 (inactive) and -0.0005 (inactive) | -0.402 (inactive) and -0.177 (inactive) | -1.82 and -1.59 | -0.373 (inactive) and -0.262 (inactive) | -0.202 and -0.159 | -2.03 and -1.91 | -1.09 and -0.779 | -0.258 and -0.301 |
